# Test system: LXRa:RXRa (NR concentration 270 nM, RXRa partner concentration 90 nM)
# Test: PBM binding z-score (relative to random genomic background probes); higher = stronger binding; sequences stand for … in GC…GCGATTGACAGCGTAGAATGAAGG
# In short: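 For binding z-scores, the reference was random background probes on custom Agilent 4×180K protein-binding microarrays. These arrays were incubated 1 h with ligand-free nuclear receptor dimers in PBS pH 7.4, 2% milk, 0.02% Triton X-100, 1 mM DTT, 0.2 mg/mL BSA and 0.4 mg/ml salmon testes DNA. Fluorescence was scanned after antibody detection of each partner (one per run) and regression-normalized.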
row,Sequence,PBM binding z-score
1,TTACCAACGTGAAAGGTCGTTGATGCACGCCTTG,1.48
2,CCTACTGCGCCACGAAAGGTCATTGATTCAGTGA,5.05
3,TCATATAGGTAAACGTGAAAGTCGAACGATATGA,0.332
4,GGAACGAGGGCAAAGTTGATAGCATCTGTCGACG,0.921
5,CCTAGCAGGCCAATCTGGGTGACTCAAGGCTTGA,-0.53
6,TCTGCTGGGTCAGTTGGTCAGCTAACGAGCTGCC,-0.0859
7,CCTACTAGGTCATGGTCAGCTAATCTACAGTATG,2.57
8,TCTGTTAGTTGAAGGGCAACCGACGAGTCCGTTT,0.866
9,TCGGCTAGGTCAACGATGGTCAGCTAATCTGCTA,2.31
10,AGAATGAGGTTAATAAGATCAGGGAATTGCGGTC,1.15
11,AGAACGAGGGCAATGAGTTGATAGTACGGGTGGC,0.29
12,AGTCAAAGTTCATCTAGGGAACGTAAGATATGCT,5.95
13,ATAACGAGGGCACGCTGAGTTGATAGCAGAGTAG,1.11
14,ATCTGTAGGTAACCAAGTTCAGTGAATGCCGAAC,0.775
15,AGAACGAGGGCACGCTGAGTTGAGAGCAGAGTAG,1.06
16,CTCGAAAGGTCGTGCTGAGGTGAGTATACCAAAC,3.82
17,CAAACTAGGTCCAGAGGTCAAAGTCCGCTTCCCG,5.55
18,CGTCCAAGGTCAAAGGTCAGTGACGAGATGACGG,6.97
19,GGAACGAGGGCAAAGTTGATAGAATCTGTCGACG,1.1
20,TCTTGTAGATCAATAGAGGATAAGAAAGTGCGCT,0.33

row,Sequence,PBM binding z-score
1,CGAACCAGGTCAAGGACAGTGAATCTCCGCACGC,2.98
2,CCGGCTAGGTCATGGTCAGCTAATCTACAGTATG,2.64
3,ATACCAAGGTGCTCGTGAGGTCGTTGATACTAAC,0.535
4,CCAACTAGGTCAAGGACAGTGAATCTCCGCACGC,2.12
5,GTAACGAGGGCAAGTTGATAGCAGAGTTTGATGG,0.576
6,TCTGCTAGGTCAGTTGGACAGCTAACGAGCTGCC,0.508
7,AGTCAAAGCTCAGGACGAGGTAACGTAAAGCACG,-0.551
8,ACGTACGGGTCAACGAGGTTATAGCACGCGTATA,4.84
9,CCTTACGGGTCACTGACAGGTTAGAGCATTTGGA,3.9
10,CGAACTAGGTCATCCAGGACAGTCAATACATTGA,3.11
11,CAAACTAGGCCAAAGGTCAAAGTCGAGCCAACCA,5.86
12,CGTCCAAGGTCAATGTCAGTGAAAGAGACTCGAA,4.8
13,TCTATTACTTGAAGGGCAACCGACGAGTCCGTTT,1.02
14,TCTTGTAGATCAACAGGAGGTTAAGAACGATCGA,0.857
15,TCATATAGGTAAATGCTAGGTGAAAGTCCGATCT,1.02
16,TCTAGTTGGTCACGGAGGTCACACAAGACGGGTA,3.39
17,CGAACTAGGTCATCCAAGACAGTGAATACATTGA,2.37
18,TCTTATAGATCAACAGGAGGTTAAGAAAGATCGA,1.6
19,CGAACTAGGTCAGAACAGGAAAGTGAAGGATGAT,0.447
20,ATATGTAGGTTATCGCGTCATTCAGTTTGCGCAT,1.01

# Reference: the supplement of paper PMC6555819
